Laboratory results published in PubChem BioAssay (Tox21).
Results filed as inconclusive are left out. The source made the active and inactive calls. Unless noted, the call rests on the fitted dose curve.

Columns and labels:
[1] = qHTS assay to identify small molecule agonists of the vitamin D receptor (VDR) signaling pathway - cell viability counter screen (AID 743224; active means well fitted curve in the direction sought with a large enough effect in the repeat runs; an effect the other way counts as inactive or inconclusive; further: series mostly up to about 63 µM; on the % scale 0 is the no-effect control and ±100 the full control effect; nearly all actives have a fitted effect of over 50% in size)
Method in brief: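 Cytotoxicity counter screen: VDR-bla cells, 16 h compound exposure at 37C, 5% CO2; CellTiter-Glo luminescence, 30 min RT, same wells as bla read.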

[2] = qHTS assay to identify small molecule antagonists of the vitamin D receptor (VDR) signaling pathway - cell viability counter screen (AID 743225; active means well fitted curve in the direction sought with a large enough effect in the repeat runs; an effect the other way counts as inactive or inconclusive; further: on the % scale 0 is the no-effect control and ±100 the full control effect; nearly all actives have a fitted effect of over 50% in size)
Method in brief: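 VDR-bla HEK 293T cells, 4 h pre-incubation at 37C, then compound plus 1-alpha,25-dihydroxyvitamin D3 (3 nM final) for 16 h. After the beta-lactamase FRET read, CellTiter-Glo was added to the same wells; luminescence after 30 min at room temperature.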

[3] = qHTS assay to identify small molecule agonists of the NFkB signaling pathway (AID 1159509; active means well fitted curve in the direction sought with a large enough effect in the signal ratio in the repeat runs, not every such curve was filed as active; the % refers to the signal ratio; further: series mostly up to about 61 µM; on the % scale 0 is the no-effect control and ±100 the full control effect)
Method in brief: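 Readout: FRET fluorescence, 405 nm excitation, 460/530 nm emission; beta-lactamase expression disrupts FRET. Cells: ME-180 stably carrying NF-kB-driven bla reporter. Compound exposure 5 hr, 37 C, 5% CO2.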

[4] = qHTS assay to identify small molecule agonists of the NFkB signaling pathway - cell viability counter screen (AID 1159515); further: series mostly up to about 61 µM; on the % scale 0 is the no-effect control and ±100 the full control effect; nearly all actives have a fitted effect of over 55% in size
Method in brief: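 ME-180 NFkB-bla cells, 2,000/well; overnight attach; compound 5 hr, 37 C/5% CO2; LiveBLAzer substrate 1.5 hr RT; then CellTiter-Glo in same wells, 30 min RT, luminescence read.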

[5] = qHTS assay to identify small molecule agonists of the endoplasmic reticulum stress response signaling pathway (AID 1159516; active means well fitted activation curve with a large enough effect in the signal ratio in the repeat runs, not every such curve was filed as active; the % refers to the signal ratio; further: on the % scale 0 is the no-effect control and ±100 the full control effect)
Method in brief: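 HeLa ESRE-bla reporter line; cpd 5 h, 37 C/5% CO2; LiveBLAzer B/G FRET substrate 2 h RT; ex 405, em 460/530 nm.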

[6] = qHTS assay to identify small molecule agonists of the endoplasmic reticulum stress response signaling pathway - cell viability counter screen (AID 1159517);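 further: HeLa cells carrying an ER stress response element beta-lactamase reporter; series mostly up to about 61 µM; on the % scale 0 is the no-effect control and ±100 the full control effect; nearly all actives have a fitted effect of over 50% in size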
Method in brief: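 Steps: seed 1,500 ESRE-bla HeLa cells per well; incubate overnight at 37 C, 5% CO2; add compounds in DMSO for 5 hr; run FRET substrate 2 hr RT; add CellTiter-Glo, wait 30 min, read luminescence.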

[7] = qHTS assay to identify small molecule antagonists of the retinoid-related orphan receptor gamma (ROR-gamma) signaling pathway - cell viability counter screen (AID 1159520; active means well fitted curve in the direction sought with a large enough effect in the repeat runs; an effect the other way counts as inactive or inconclusive; further: on the % scale 0 is the no-effect control and ±100 the full control effect; nearly all actives have a fitted effect of over 50% in size)
Method in brief: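 Tet-on ROR gamma CHO cells were given compounds for 2 hr, then doxycycline hyclate at 1 uM final, and incubated 16 hr at 37 C. Viability was measured as ATP content by CellTiter-Glo luminescence.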

[8] = target: Nuclear receptor ROR-gamma (Homo sapiens) (UniProt P51449); experiment: qHTS assay to identify small molecule antagonists of the retinoid-related orphan receptor gamma (ROR-gamma) signaling pathway (AID 1159521; active means well fitted curve in the direction sought with a large enough effect in the repeat runs; an effect the other way counts as inactive or inconclusive)
Method in brief: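 Tet-on RORγ CHO cells carrying a ROR response element–luciferase reporter were pretreated with compounds for 2 h, then induced with 1 uM (final) doxycycline hyclate for 16 h at 37 C. Antagonism was read as decreased ONE-Glo luminescence.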

[9] = qHTS assay to identify small molecule agonists of the AP-1 signaling pathway - cell viability counter screen (AID 1159525); further: nearly all actives have a fitted effect of over 55% in size
Method in brief: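 Same-well cytotoxicity counter screen of the Tox21 10K library in ME-180 cells. The readout is ATP-dependent luminescence after 5 h compound treatment. Data are normalised to DMSO and tetra n-octyl ammonium bromide controls.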

[10] = qHTS assay to identify small molecule agonists of the AP-1 signaling pathway (AID 1159526); further: on the % scale 0 is the no-effect control and ±100 the full control effect

N#CCC(=O)NN
inactive: outcome [1] | outcome [2] | outcome [3] | outcome [4] | outcome [5] | outcome [6] | outcome [7] | outcome [8] | outcome [9] | outcome [10]

CCCCCCCCCOC(=O)c1ccccc1C(=O)OCCCCCCCCC
inactive: outcome [1] | outcome [3] | outcome [4] | outcome [5] | outcome [6] | outcome [7] | outcome [8] | outcome [9] | outcome [10]

Cc1c(N)cccc1Cl
inactive: outcome [1] | outcome [3] | outcome [4] | outcome [5] | outcome [6] | outcome [7] | outcome [8] | outcome [9] | outcome [10]

CCC(C(=O)OCCN1CCOC(c2ccccc2)C1C)c1ccccc1 (stereo not given)
inactive: outcome [1] | outcome [3] | outcome [4] | outcome [5] | outcome [6] | outcome [7] | outcome [8] | outcome [9] | outcome [10]

O=[N+]([O-])c1c(Cl)cc(Cl)cc1Cl
inactive: outcome [1] | outcome [3] | outcome [4] | outcome [5] | outcome [6] | outcome [7] | outcome [8] | outcome [9] | outcome [10]

C=CCOC(=O)CCCCCC
inactive: outcome [1] | outcome [3] | outcome [4] | outcome [5] | outcome [6] | outcome [7] | outcome [8] | outcome [9] | outcome [10]

COC(=O)c1ccccc1C(=O)O
inactive: outcome [3] | outcome [4] | outcome [5] | outcome [6] | outcome [7] | outcome [8] | outcome [9] | outcome [10]

CC(O)CC(C)O (stereo not given)
inactive: outcome [1] | outcome [3] | outcome [4] | outcome [5] | outcome [6] | outcome [7] | outcome [8] | outcome [9] | outcome [10]

COc1ccc(CCO)cc1
inactive: outcome [1] | outcome [3] | outcome [4] | outcome [5] | outcome [6] | outcome [7] | outcome [8] | outcome [9] | outcome [10]

CC(C)C[C@@H]1[C@H](c2ccccc2)OC(=O)N1CCCN1CCCCCC1
inactive: outcome [1] | outcome [3] | outcome [4] | outcome [5] | outcome [6] | outcome [7] | outcome [8] | outcome [9] | outcome [10]

CC(=O)O[C@@H]1CC2CCC1(C)C2(C)C (stereo not given in full)
inactive: outcome [1] | outcome [2] | outcome [3] | outcome [4] | outcome [5] | outcome [6] | outcome [7] | outcome [8] | outcome [9] | outcome [10]

CC1OCCC1=O (stereo not given)
inactive: outcome [1] | outcome [2] | outcome [3] | outcome [4] | outcome [5] | outcome [6] | outcome [7] | outcome [8] | outcome [9] | outcome [10]

CC(C)NC(=O)c1ccc(C=O)cc1
inactive: outcome [1] | outcome [2] | outcome [3] | outcome [4] | outcome [5] | outcome [6] | outcome [7] | outcome [8] | outcome [9] | outcome [10]

C[Si]1(C)O[Si](C)(C)O[Si](C)(C)O[Si](C)(C)O[Si](C)(C)O1
inactive: outcome [1] | outcome [2] | outcome [3] | outcome [4] | outcome [5] | outcome [6] | outcome [7] | outcome [8] | outcome [9] | outcome [10]

CC/C(C)=N\O[Si](C)(O/N=C(\C)CC)O/N=C(\C)CC
inactive: outcome [1] | outcome [2] | outcome [3] | outcome [4] | outcome [5] | outcome [6] | outcome [7] | outcome [8] | outcome [9] | outcome [10]

C/C(CC(C)C)=N\O
inactive: outcome [1] | outcome [2] | outcome [3] | outcome [4] | outcome [5] | outcome [6] | outcome [7] | outcome [8] | outcome [9] | outcome [10]

Cc1ccnc(N)c1
inactive: outcome [1] | outcome [2] | outcome [3] | outcome [4] | outcome [5] | outcome [6] | outcome [7] | outcome [8] | outcome [9] | outcome [10]

CCOc1cccc(N)c1
inactive: outcome [1] | outcome [2] | outcome [3] | outcome [4] | outcome [5] | outcome [6] | outcome [7] | outcome [8] | outcome [9] | outcome [10]

CCn1cc(C(=O)O)c(=O)c2cnc(N3CCCC3)nc21
inactive: activity change, negative = cytotoxicity [1] 7.07% [at 13.2 µM] | viability change, negative = cytotoxic [2] -2.96% [at 6.95 µM] | activation [3] 0.219% [at 6.95 µM] | activity, negative = cytotoxic [4] -27.6% [at 6.95 µM] | activation [5] 1.19% [at 6.95 µM] | activity change, negative = cytotoxicity [6] -11.8% [at 6.95 µM] | activity, negative = cytotoxicity [7] 1.16% [at 8.39 µM] | activity change, negative = inhibition [8] 14.3% [at 8.39 µM] | viability change, negative = cytotoxic [9] 0.489% [at 6.97 µM] | activation [10] -6.77% [at 6.97 µM]

CCOC(CN1CCN(CC(C)C(=O)c2ccccc2)CC1)c1ccccc1 (stereo not given)
inactive: outcome [1] | outcome [2] | outcome [3] | outcome [4] | outcome [5] | outcome [6] | activity, negative = cytotoxicity [7] -1.7% [at 19 µM] | activity change, negative = inhibition [8] -4.62% [at 19 µM] | viability change, negative = cytotoxic [9] 14.4% [at 15.8 µM] | activation [10] 5.61% [at 15.8 µM]

COCCc1ccccn1
inactive: outcome [1] | outcome [2] | outcome [3] | outcome [4] | outcome [5] | outcome [6] | outcome [7] | outcome [8] | outcome [9] | outcome [10]

O=C(CCCCC(=O)Nc1c(I)cc(I)c(C(=O)O)c1I)Nc1c(I)cc(I)c(C(=O)O)c1I
inactive: outcome [1] | outcome [2] | outcome [3] | outcome [4] | outcome [5] | outcome [6] | outcome [7] | outcome [8] | outcome [9] | outcome [10]

CC/C=C\CCOC(=O)c1ccccc1O
inactive: outcome [1] | outcome [2] | outcome [3] | outcome [4] | outcome [5] | outcome [6] | outcome [7] | outcome [8] | outcome [9] | outcome [10]

Cc1c(C(=O)c2c[nH]n(C)c2=O)ccc(S(C)(=O)=O)c1C1=NOCC1
inactive: outcome [1] | outcome [2] | outcome [3] | outcome [4] | outcome [5] | outcome [6] | outcome [7] | outcome [8] | outcome [9] | outcome [10]

CC(N)CCCC(C)(C)O (stereo not given)
inactive: outcome [1] | outcome [2] | outcome [3] | outcome [4] | outcome [5] | outcome [6] | outcome [7] | outcome [8] | outcome [9] | outcome [10]
